# Assay results published in PubChem BioAssay (NCATS).
# Results filed as inconclusive are left out. Entries that show only a call come without a potency. Active and inactive are the calls of the source. Calls follow the shape of the dose curve; as a rule, active = well fitted curve in the direction sought with a large enough effect; inconclusive = small, poorly fitted or top-dose-only effect, or another doubt; inactive = no such curve, though single readings can be large; an effect the other way counts as inactive or inconclusive.
# Experiments:
# [1] = biological target: N-terminal Xaa-Pro-Lys N-methyltransferase 1 (Homo sapiens) (UniProt Q9BV86); test: qHTS Assay for Inhibitors of N-terminal methyltransferase 1 (NTMT1): LOPAC validation of the NTMT1 SAHH-coupled ThioGlo3 Assay (AID 1347143); also: nearly all actives have a fitted effect of over 70% in size
# Chain of N-terminal Xaa-Pro-Lys N-methyltransferase 1 (Homo sapiens) (Q9BV86 whole entry, looked up): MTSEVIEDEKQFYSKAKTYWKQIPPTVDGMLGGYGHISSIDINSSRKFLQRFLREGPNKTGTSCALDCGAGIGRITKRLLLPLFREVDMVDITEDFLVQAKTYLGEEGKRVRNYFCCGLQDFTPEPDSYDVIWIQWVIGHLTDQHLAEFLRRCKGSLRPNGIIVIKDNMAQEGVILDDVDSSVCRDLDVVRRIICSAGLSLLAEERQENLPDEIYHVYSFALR
# In short: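 Fluorescence read-out (excitation 340nm, emission 450nm) of SAH-derived thiol, measured via SAHH coupling and ThioGlo3, taken immediately and after a 30 min room-temperature reaction, then normalized to the background read. Enzyme: NTMT1 at 125nM; cofactor SAM 100uM in the added reagent.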
# [2] = system: Zika virus NS2B-NS3 protease (unlinked); test: Optimization of GU AMC qHTS for Zika virus inhibitors: Unlinked NS2B-NS3 protease assay (AID 1347151); also: series mostly up to about 52 µM; nearly all actives have a fitted effect of over 80% in size
# In short: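 In this qHTS, compounds acted on 25 nM unlinked Zika NS2B–NS3 in pH 8.0 Tris/Tween buffer. Cleavage of an AMC peptide ran 15 min at room temperature, to about 20% conversion.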
# [3] = system: Zika virus NS2B-NS3 protease; test: Primary screen GU AMC qHTS for Zika virus inhibitors (AID 1347154); also: nearly all actives have a fitted effect of over 70% in size
# In short: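 Unlinked Zika NS2B hydrophilic domain/NS3 protease domain noncovalent complex (25 nM final) in 10 mM Tris-HCl pH 8.0, 0.01% Tween 20, with AMC peptide substrate. Fluorescence (ex 340, em 450 nm) change over 15 min, room temperature; percent inhibition fitted to 4-parameter Hill equation.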
# Furin (Homo sapiens) = Furin (Homo sapiens) (UniProt P09958); test: Furin counterscreen qHTS for Zika virus inhibitors (AID 1347149);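 also: purified recombinant full-length human furin enzyme at 5 nM; fluorescence gain from furin cutting a BOC-RVRR-AMC peptide substrate over 15 min; top concentration of the series differs between compounds; nearly all actives have a fitted effect of over 70% in size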
# Chain of Furin (Homo sapiens) (P09958 whole entry, looked up): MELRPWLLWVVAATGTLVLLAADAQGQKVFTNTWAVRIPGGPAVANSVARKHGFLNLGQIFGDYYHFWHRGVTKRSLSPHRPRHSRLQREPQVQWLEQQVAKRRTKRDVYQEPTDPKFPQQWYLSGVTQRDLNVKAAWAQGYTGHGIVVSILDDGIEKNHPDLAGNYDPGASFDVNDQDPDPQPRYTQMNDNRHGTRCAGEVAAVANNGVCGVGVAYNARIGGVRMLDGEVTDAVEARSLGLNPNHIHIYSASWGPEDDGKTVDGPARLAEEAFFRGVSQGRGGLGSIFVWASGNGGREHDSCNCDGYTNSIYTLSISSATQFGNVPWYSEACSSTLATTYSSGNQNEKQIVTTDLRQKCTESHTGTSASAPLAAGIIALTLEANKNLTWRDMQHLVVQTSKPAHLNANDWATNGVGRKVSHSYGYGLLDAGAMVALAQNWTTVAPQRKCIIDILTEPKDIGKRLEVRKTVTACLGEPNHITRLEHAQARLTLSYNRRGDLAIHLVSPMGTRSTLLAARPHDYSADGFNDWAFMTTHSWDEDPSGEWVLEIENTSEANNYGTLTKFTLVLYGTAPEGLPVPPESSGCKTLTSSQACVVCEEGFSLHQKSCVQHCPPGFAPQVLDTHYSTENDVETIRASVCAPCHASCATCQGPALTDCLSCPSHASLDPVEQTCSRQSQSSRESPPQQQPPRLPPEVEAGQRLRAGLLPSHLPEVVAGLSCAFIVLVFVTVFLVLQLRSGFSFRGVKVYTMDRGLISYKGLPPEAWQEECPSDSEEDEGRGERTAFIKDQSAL
# In short: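 Fluorogenic cleavage of BOC-RVRR-AMC (2 microM final, Km ~15 µM) was monitored (ex 340, em 450 nm) at 37C after 15 min RT preincubation of 5 nM furin with compounds in HEPES pH 7.0 buffer with CaCl2 and Triton X-100. Percent inhibition was fitted to a 4-parameter Hill curve.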
smiles,measurement,setting,value
CCCN(CCC)C1CCc2ccc(O)cc2C1 (configuration not stated),Potency,[1],inactive
same,Potency,[2],inactive
same,Potency,[3],inactive
NCc1cc(=O)[nH]o1,Potency,[1],inactive
same,Potency,[2],inactive
same,Potency,[3],inactive
CCNC(=O)CC1N=C(c2ccc(Cl)cc2)c2cc(OC)ccc2-n2c(C)nnc21 (configuration not stated),Potency,[3],inactive
NCCc1c[nH]c2ccccc12,Potency,[1],inactive
same,Potency,[2],inactive
same,Potency,[3],inactive
O=C(O)c1cc(Oc2ccc(C(F)(F)F)cc2Cl)ccc1[N+](=O)[O-],Potency,Furin (Homo sapiens),inactive
same,Potency,[3],inactive
Nc1c(Cl)c(Cl)c(Cl)c(Cl)c1Cl,Potency,Furin (Homo sapiens),inactive
same,Potency,[3],inactive
O=C(O)C(Cl)Cl,Potency,[3],inactive
C[C@@H]1[C@H](O)[C@@H](C)C=CC=CCCC=CC=CC=CC=C[C@H](O[C@H]2O[C@@H](C)[C@H](O)[C@@H](N)[C@@H]2O)CC2O[C@](O)(C[C@@H](O)[C@H](O)CC[C@@H](O)C[C@@H](O)C[C@@H](O)CC(=O)O[C@H]1C)C[C@H](O)[C@H]2C(=O)O,Potency,[3],inactive
CC(C)[C@H]1C(=O)N[C@H](CO)Cc2c[nH]c3cccc(c23)N1C,Potency,[3],inactive
O=C1CCC[C@@H]2[C@H]3CCCN4CCC[C@@H](CN12)[C@@H]34,Potency,[3],inactive
CC(C)(O)C(=O)Nc1ccc([N+](=O)[O-])c(C(F)(F)F)c1,Potency,[3],inactive
CCN1C[C@]2(OC(=O)c3ccccc3NC(C)=O)CC[C@H](OC)[C@@]34[C@H]5CC6[C@@H](OC)C[C@](O)(C(C[C@@H]23)[C@@H]14)[C@@]5(O)[C@@H]6OC,Potency,[3],inactive
O=S(=O)(CC1CS1)c1ccc(Oc2ccccc2)cc1 (configuration not stated),Potency,[3],inactive
CCN(CC)C(=O)c1ccc(C2=CC3(CCNCC3)Oc3cccc(O)c32)cc1,Potency,[3],inactive
